Most compounds without a hit are left out; they make up all but 7.2% or so of the library.
FMDV inh: foot and mouth disease virus antiviral activity; FMDV antiviral cell-based qHTS; Potency, µM (highest dose often 57.9 µM), for the others: top-dose activity change, negative = inhibition, hits mostly inhibitors; AID 1159524; 1.2% of 410,000 active; calls by dose curve; tested in HEK293T cells; note: read-out not given here; nearly all actives have a fitted effect of over 45% in size
Marburg entry inh: blocks Marburg virus binding to or entry into cells. Potency, µM (top dose mostly 37.8 µM), for the others: at the highest dose activity change, negative = inhibition, usual class: inhibitors. Marburg virus pseudotyped entry inhibition, cell reporter. 1.8% of 300,000 active; calls by dose curve; tested in HEK293 cells
LASV entry inh: blocks Lassa virus binding to or entry into cells. Lassa virus pseudotype entry inhibition, cell reporter. Potency, µM (highest dose often 37.9 µM), for the others: top-dose activity change, negative = inhibition, usual class: inhibitors. 1.2% of 300,000 active. AID 540256; calls by dose curve; tested in HEK293 cells; note: nearly all actives have a fitted effect of over 50% in size
HCV inh: blocks hepatitis C virus | Huh7.5.1 HCVcc-Cre infection, luciferase reporter, 44 h | Potency, µM (series often up to 41.8 µM), inactives show top-dose activity change, negative = inhibition, usual class: inhibitors | 3.4% of 340,000 active | AID 651820
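Compounds are dispensed onto cells plated 4 h earlier at 1,000 per well, with HCVcc-Cre virus (about 0.5 moi) added next. Following 44 h of culture, luminescent signal is measured for 15 sec after 15 min with substrate at room temperature.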
RE007 growth inh: less growth of the S. pombe RE007 Vpr strain; S. pombe RE007 Vpr strain, BacTiter-Glo ATP luminescence, 24 h; 0.21% of 360,000 active; Potency, µM (series often up to 92.2 µM), inactives show at the highest dose activity change, negative = less growth, actives largely listed as inhibitors; active = well fitted falling curve with a large enough effect; inconclusive = small, poorly fitted or top-dose-only effect; inactive = no such curve, though single readings can be large or run the other way; note: nearly all actives have a fitted effect of over 50% in size
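Fission yeast strain RE007, carrying one chromosomally integrated HIV-1 vpr copy, was seeded at OD 0.01 in PMG+AL medium with 23 nL pinned compound. After 24 h at 30 °C and 99% humidity, viability was read by BacTiter-Glo luminescence.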
Sm TGR block: inhibitors of Schistosoma mansoni thioredoxin glutathione reductase; Q962Y6; purified TGR, DTNB reduction, TNB absorbance 405 nm; Potency, µM (top dose mostly 114 µM), inactives show at the top dose activity change, negative = inhibition, usual class: inhibitors; 3% of 360,000 active; AID 485364; note: nearly all actives have a fitted effect of over 60% in size
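First, TGR (20 nM dispensed) and NADPH were mixed with compound. Second, a 15 min room-temperature incubation followed. Third, further NADPH and then DTNB were added to start the reaction. Finally, TNB absorbance was monitored kinetically.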
Starred values were filed as active, the others as inactive; ? = inconclusive; . = no result given; [ ] = dose if it differs, or a comment. Unless noted, calls come from the whole dose curve; as a rule, active = well fitted curve in the direction sought with a large enough effect; inconclusive = small, poorly fitted or top-dose-only effect, or another doubt; inactive = no such curve, though single readings can be large; an effect the other way counts as inactive or inconclusive. % is set by controls: 0 for no effect and ±100 for the full control effect; potency is the fitted concentration of half-maximal effect.

SMILES	FMDV inh	Marburg entry inh	LASV entry inh	HCV inh	RE007 growth inh	Sm TGR block
COc1cc(NC(=S)NC(=O)c2cc(C)cc(C)c2)ccc1NC(=O)c1cccs1	-8%	?	-16%	?	12%	-16%
CC(C)=CCC/C(C)=C/CC/C(C)=C/CC/C(C)=C/CC1=C(C)C(=O)c2ccccc2C1=O	?	.	.	-24%	-5%[18.4 µM]	32µM*
O=C(O)C1Nc2c(C(=O)N3CCOCC3)cccc2C2C=CCC12 (centres undefined)	?	-10%	0%	15%	20%	?
COCCn1c(C)cc(O)c(C(c2ccc(OC)cc2)N2CCCCC2)c1=O (centres undefined)	-15%	.	?	.	.	?
C#CCN1C(C)=C(C(=O)OC)C(c2cccc([N+](=O)[O-])c2)C(C(=O)OCC)=C1C (centres undefined)	-20%	14µM*	?	?	-8%[18.4 µM]	2%
Cc1cccc(C(=O)N2CCC(=O)N(C(COCc3ccccc3)Cc3ccccc3)CC2)c1 (centres undefined)	0%	1%	5.8µM*	-20%	-12%	-8%
Cc1ccc(NC(=O)c2ccc(OCC3CCCO3)cc2)c(C)c1 (centres undefined)	-4%	26%	8%	18%	-7%	-5%
Clc1ccc(C[n+]2csc3ccccc32)cc1	13%	13%	4%	?	3%	4.5µM*
Cc1ccc(C)c(-n2cc(CNCCCn3cccn3)c(-c3ccccc3)n2)c1	-17%	10µM*	?	?	-5%	-15%
Cc1ccc(-c2csc(/C(C#N)=C(\O)CCl)n2)cc1	-11%	?	?	?	0%	18µM*
COc1ccc(/C(C)=N/NC(=O)c2cc(-c3cccnc3)nc3ccccc23)cc1	32%	-26%	0%	2%	-13%	7%
Cc1cccc(/C=C2\CCC(=C3SCCCS3)C2=O)c1	-27%	?	?	-28%	12%	-24%
CCOc1ccc(-n2c(=O)c3c4c(sc3n(CC(=O)Nc3cccc(C(F)(F)F)c3)c2=O)CCCCC4)cc1	-30%	?	5%[46.1 µM]	.	.	16%
COC(CNC(=O)c1ccc2nc(-c3ccccc3)c(-c3ccccc3)nc2c1)OC	0%	?	?	10µM*	6%	-26%
COCCCN1C(=O)c2[nH]nc(-c3ccccc3O)c2C1c1ccc(OCc2ccccc2)cc1 (centres undefined)	?	?	?	.	.	1%
CCC1CCCCN1C(=O)c1sc(-n2nc(C)c(Cc3ccccc3)c2C)nc1C (centres undefined)	-5%	15%[46.1 µM]	5%[46.1 µM]	.	.	7%
CCOC(=O)c1cccc(NC(=O)N2CC(CC)Oc3ccccc32)c1 (centres undefined)	-11%	.	7%[46.1 µM]	.	.	2%
O=C(O)Cc1sc(-c2cccnc2)nc1-c1ccc(Br)cc1	5%	?	-17%[46.1 µM]	?	-6%	22µM*
Cc1ccc(NC(=O)c2ccc3c(c2)CCN3S(C)(=O)=O)cc1C	19%	?	?	11µM*	1%	-9%
COc1ccc(OC)c(NC(=O)c2cccc(NC(=O)c3ccccc3)c2)c1	-8%	?	?	10µM*	22%	29%
COc1ccc(CC2c3cc(OC)c(OC)cc3CCN2C)cc1OC (centres undefined)	-21%	.	.	4%	5%	1%
CC(=O)[C@@H]1[C@@H]2C(=O)N(C3CCCCC3)C(=O)[C@@H]2C2c3ccccc3C=CN21 (some centres undefined)	.	.	.	.	.	25µM*
O=C1c2ccccc2C(=O)N1CCCC[C@]12Cc3ccccc3[C@H](O1)c1c(c3ccccc3oc1=O)O2	.	-29%[14.2 µM]	.	.	.	.
CN(C)S(=O)(=O)c1cc(NC(=O)CSc2ncc(C(F)(F)F)cc2Cl)ccc1Cl	28µM*	?	?	?	-18%	-1%
O=C(Sc1ccccc1)c1cccc(Cn2cc(C(F)(F)F)ccc2=O)c1	-12%	-27%[46.1 µM]	?	0%	-3%	22µM*
SMILES	FMDV inh	Marburg entry inh	LASV entry inh	HCV inh	RE007 growth inh	Sm TGR block
C[C@H]1CCC2[C@](C)(CO)[C@@H](O)CC[C@]2(C)[C@@]12CCC(CO)(CCO)O2 (some centres undefined)	-15%	19%[46.1 µM]	-1%[46.1 µM]	7%	7%	0%
Cn1cnc2c(ncn2[C@@H]2O[C@H](CO)[C@@H](O)[C@H]2O)c1=N	21%	.	.	.	.	.
c1ccc(-c2ccccc2OCCCN2CCCCC2)cc1	-25%	?	16µM*	-15%	-37%	-6%
CC1Cc2nc(SCC(=O)c3ccccc3)n(Cc3ccccc3)c(=O)c2S1 (centres undefined)	15%	.	.	11µM*	4%	-1%
Cc1ccc(C(C)C)c2c1C(c1ccc3c(c1)OCO3)CC(=O)O2 (centres undefined)	0%	.	.	13µM*	-12%	.
CC(Oc1ccc(Br)cc1)C(=O)NC1CCN(Cc2ccccc2)CC1 (centres undefined)	-28%	13µM*	-31%	?	6%	10%
C=CCC[C@@H](Cc1ccc(F)cc1)C(=O)OC[C@@H](Cc1ccccc1)NC(=O)[C@H](CC=C)CC(=O)NCCO	-28%	.	.	7.1µM*	-9%	.
Cc1nc2ccc(Br)cn2c1NC(C)(C)C	-4%	1%	1%	-20%	-3%	-7%
N#CCN1CCN(CC(=O)c2ccc(Br)cc2)CC1	6%	-10%[46.1 µM]	20%[46.1 µM]	3%	-4%	11µM*
Cc1nc(Cl)c(C(=O)NC(=O)Nc2cccc(C(F)(F)F)c2)c(C)c1[N+](=O)[O-]	22µM*	?	?	-8%	3%	-26%
Cc1cccc(CNC(=O)c2cnc3c(-c4cccc(C)c4)c(C)nn3c2C)c1	-7%	.	-15%[46.1 µM]	.	.	-2%
CC1=C(C(=O)Nc2ccccc2)C(c2cccs2)n2nc(SCc3ccccc3F)nc2N1 (centres undefined)	3%	?	27%[46.1 µM]	.	.	-1%
CC1(C)CC2CC(C)(CN2S(=O)(=O)c2ccc(C(=O)Nc3ccc(Cl)c(S(=O)(=O)N4CCOCC4)c3)cc2)C1 (centres undefined)	?	3.5µM*	?	?	-12%	5%
COc1ccc(C(=O)CN2CCN(c3ncccn3)CC2)cc1	-11%	20%[46.1 µM]	18%[46.1 µM]	-14%	-12%	?
Cc1ccc(CNC(=O)CSc2c3c(nc4ccc(Cl)cc24)CCCC3)o1	?	?	7.3µM*	?	7%	?
CCCOC(=O)CSc1nnc2ccc3ccccc3n12	0%	-1%[46.1 µM]	4%[46.1 µM]	.	.	3%
CCCCN(CC)C(=O)Cn1cc2c(n1)-c1c(oc(C(=O)N3CCCC3)c1C)CC2	-1%	.	-12%[46.1 µM]	.	.	-11%
COc1ccc(C(=O)N2CCN(c3ccc(NC(=O)c4ccco4)cc3)CC2)cc1	-26%	-1%	-15%	-7%	-4%	8%
COc1cccc(O)c1CN1CCC(C(=O)Nc2ccc(Oc3cccnc3)cc2)CC1	-10%	11µM*	-26%	?	-7%	0%
Cn1c(SCC(=O)NCc2ccco2)nnc1C1CCCC1	-11%	18%[46.1 µM]	3%[46.1 µM]	3%	-10%	-19%
CCCCN(C)CCCNC(=O)c1cc(=O)[nH]c2ccc(S(=O)(=O)N3CCCCC3)cc12	-7%	.	-2%[46.1 µM]	.	.	6%
COc1cc2ncc(S(=O)(=O)c3ccccc3)c(N3CCCC(C)C3)c2cc1OC (centres undefined)	-28%	.	.	11µM*	13%	-5%
Brc1ccc(Nc2nc(-c3cccnc3)cs2)cc1	11%	-17%[46.1 µM]	-7%	?	3%	-13%
CCOc1ccc(-c2cccc(NS(=O)(=O)c3ccc(Cl)s3)c2)nn1	42%	.	4%[46.1 µM]	.	.	5%
CCOc1ccc(C(=O)Nc2ccc(Cl)c(-c3nc4cc(C)cc(C)c4o3)c2)cc1	13%	9%[46.1 µM]	-16%[46.1 µM]	.	.	-4%

Source: PubChem (National Center for Advancing Translational Sciences (NCATS))
